Laboratory results: PubChem BioAssay (Tox21)
Results filed as inconclusive are left out. The source made the active and inactive calls. Unless noted, calls follow the shape of the dose curve; as a rule, active = well fitted curve in the direction sought with a large enough effect in the repeat runs; inconclusive = weak or mixed curves; inactive = no such curve, though single readings can be large; an effect the other way counts as inactive or inconclusive.

Key:
[1] = qHTS assay to identify small molecule antagonists of the estrogen receptor alpha (ER-alpha) signaling pathway using the BG1 cell line in the presence of 0.1 nM 17-beta-estradiol - cell viability counter screen (AID 1259241); also: nearly all actives have a fitted effect of over 40% in size; also: potency is read from the fitted curve at half-maximal effect
Outline: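 CellTiter-Fluor read (30 min, 37C) on ER-alpha/ERE-luc VM7Luc4E2 cells; 22 hr compound treatment; agonist 0.1 nM E2 final; same-well multiplex.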

[2] = qHTS assay to identify small molecule antagonists of the androgen receptor (AR) signaling pathway using the MDA cell line in the presence of 0.5 nM R1881 - cell viability counter screen (AID 1259242); also: nearly all actives have a fitted effect of over 45% in size; also: potency is read from the fitted curve at half-maximal effect
Outline: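 qHTS format. MDA-kb2 (MMTV-luc, AR/GR responsive) + cpd + 0.5 nM R1881 final, 16 hr 37C/0% CO2 → CellTiter-Fluor 30 min → fluorescence intensity.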

[3] = molecular target: Estrogen receptor (Homo sapiens) (UniProt P03372); assay: qHTS assay to identify small molecule antagonists of the estrogen receptor alpha (ER-alpha) signaling pathway using the BG1 cell line in the presence of 0.1 nM 17-beta-estradiol (AID 1259244); also: nearly all actives have a fitted effect of over 50% in size; also: potency is read from the fitted curve at half-maximal effect
Chain of Estrogen receptor (Homo sapiens) (P03372 whole entry, looked up): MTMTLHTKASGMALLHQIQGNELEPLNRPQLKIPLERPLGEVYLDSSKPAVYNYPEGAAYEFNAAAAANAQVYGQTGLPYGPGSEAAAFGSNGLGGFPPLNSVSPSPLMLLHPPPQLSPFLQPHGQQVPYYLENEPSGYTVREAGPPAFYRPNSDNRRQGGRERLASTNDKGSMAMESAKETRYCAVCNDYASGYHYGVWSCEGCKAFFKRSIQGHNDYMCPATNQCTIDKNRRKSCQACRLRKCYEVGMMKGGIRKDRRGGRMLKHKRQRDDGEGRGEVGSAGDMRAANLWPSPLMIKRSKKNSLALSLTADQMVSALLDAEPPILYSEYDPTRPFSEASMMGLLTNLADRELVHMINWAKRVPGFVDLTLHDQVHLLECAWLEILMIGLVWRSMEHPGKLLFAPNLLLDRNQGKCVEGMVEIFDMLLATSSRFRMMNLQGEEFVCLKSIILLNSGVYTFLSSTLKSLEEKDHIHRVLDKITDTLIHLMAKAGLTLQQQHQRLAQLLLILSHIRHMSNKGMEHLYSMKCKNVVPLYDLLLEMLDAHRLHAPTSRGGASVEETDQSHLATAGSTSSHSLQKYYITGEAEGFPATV
Outline: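 Reporter is a stably transfected luciferase under four estrogen responsive elements in VM7Luc4E2 cells expressing native full-length ER-alpha; inhibition of 0.1 nM (final) 17beta-estradiol-driven signal over 22 h is read by luminescence.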

[4] = qHTS assay to identify small molecule phospholipidosis (PLD) inducers (AID 1259344; active = well fitted curve in the direction sought with a large enough effect; an effect the other way counts as inactive or inconclusive)
Outline: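 After 4 h attachment on collagen I, HepG2 cells were dosed with compound alongside LipidTOX Red, kept 24 h at 37 C, fixed, and imaged for lamellar phospholipid pits.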

[5] = qHTS assay to identify small molecule HDAC inhibitors (AID 1259364);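 also: wild-type HCT-116 cells with endogenous class I/II HDAC activity; top concentration of the series differs between compounds; nearly all actives have a fitted effect of over 45% in size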
Outline: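 Quantitative high-throughput format: overnight-seeded HCT-116 cells got compounds for 2 hr at 37C; HDAC-Glo I/II reagent added, 30 min RT, luminescence measured.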

[6] = qHTS assay to identify small molecule agonists of the sonic hedgehog signaling (Shh) pathway - cell viability counter screen (AID 1259366); also: nearly all actives have a fitted effect of over 50% in size; also: potency is read from the fitted curve at half-maximal effect
Outline: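 Fluorescence from CellTiter-Fluor reports live cells in this counter screen. NIH/3T3-derived Gli1-Luc reporter cells receive test compounds for 24hr at 37C; reagent goes in at 23hr.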

[7] = qHTS assay to identify small molecule antagonists of the sonic hedgehog signaling (Shh) pathway - cell viability counter screen (AID 1259367); also: nearly all actives have a fitted effect of over 55% in size; also: potency is read from the fitted curve at half-maximal effect
Outline: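 Conditioned medium drove Shh signaling in 3T3 Gli1-Luc cells exposed to compounds at 37C and 5% CO2. Viability was determined from CellTiter-Fluor fluorescence, with reagent incubated 1 hr after 23 hr of treatment.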

[8] = qHTS assay to identify small molecule agonists of the sonic hedgehog signaling (Shh) pathway (AID 1259368; calls by dose curve;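 also: NIH/3T3-derived 3T3Gli1-Luc cells carrying a stable Gli1-driven firefly luciferase reporter; series mostly up to about 92 µM; nearly all actives have a fitted effect of over 15% in size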)
Outline: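 Quantitative high-throughput format using a Gli1-driven firefly luciferase reporter line derived from NIH/3T3 cells. After a 24 hr compound treatment at 37 C and 5% CO2, luminescence reported Gli1 response element activity.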

[9] = qHTS assay to identify small molecule antagonists of the sonic hedgehog signaling (Shh) pathway (AID 1259369; calls by dose curve; also: nearly all actives have a fitted effect of over 45% in size; also: potency is read from the fitted curve at half-maximal effect)
Outline: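 Stable Gli1-Luc reporter NIH/3T3 clone; quantitative HTS in stimulated mode with conditioned medium. Luminescence measured after 24hr compound treatment at 37 C.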

[10] = qHTS assay to identify small molecule agonists of the androgen receptor (AR) signaling pathway in the presence of an antagonist - cell viability counter screen (AID 1259379); also: nearly all actives have a fitted effect of over 25% in size; also: potency is read from the fitted curve at half-maximal effect
Outline: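 Nilutamide-containing (3.0uM final) MDA-kb2 cultures, 3,000 cells/well, were treated with compounds across 15 concentrations. After 16 hr at 37C with no CO2, cell viability was determined by CellTiter-Fluor fluorescence in the luciferase assay wells.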

[11] = qHTS assay to identify small molecule agonists of the estrogen receptor beta (ER-beta) signaling pathway - cell viability counter screen (AID 1259380); also: nearly all actives have a fitted effect of over 30% in size; also: potency is read from the fitted curve at half-maximal effect
Outline: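 Steps: plate ER-beta-UAS-bla HEK293T cells, rest 6 hr; add compounds in DMSO; incubate 16 hr at 37C, 5% CO2; add FRET substrate 2 hr; add CellTiter-Glo, wait 30 min at room temperature; read luminescence.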

[12] = qHTS assay to identify small molecule antagonists of the estrogen receptor beta (ER-beta) signaling pathway - cell viability counter screen (AID 1259382); also: nearly all actives have a fitted effect of over 55% in size; also: potency is read from the fitted curve at half-maximal effect
Outline: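 Viability is scored by CellTiter-Glo luminescence (30 min, room temperature) in ER-beta-UAS-bla HEK293T wells already read for reporter fluorescence. Compound exposure lasts 16 hr at 37C alongside 1nM 17-beta-estradiol in charcoal-stripped serum medium.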

[13] = molecular target: Estrogen receptor (Homo sapiens) (UniProt P03372); assay: qHTS assay to identify small molecule agonists of the estrogen receptor alpha (ER-alpha) signaling pathway in the presence of an antagonist (AID 1259383; calls by dose curve; also: top concentration of the series differs between compounds; nearly all actives have a fitted effect of over 15% in size)
Outline: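 Readout was ERE-driven luciferase luminescence in VM7Luc4E2 cells, which express full-length ER-alpha endogenously. Compounds were tested at 15 concentrations for 22hr alongside 10.0nM ICI-182,780 (final concentration).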

[14] = qHTS assay to identify small molecule agonists or antagonists of the thyroid stimulating hormone receptor (TSHR) signaling pathway - wild type cell line counter screen (AID 1259384; calls by dose curve)
Outline: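 Wild-type HEK293 cells were plated 18 h at 37 C/5% CO2, pin-dosed with compound plus Ro20-1724 medium, held 30 min at room temperature, then given cAMP-d2 and anti-cAMP-cryptate; fluorescence was read after 1 h. Fifteen concentrations, triplicate.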

[15] = molecular target: Thyrotropin receptor (Homo sapiens) (UniProt P16473); assay: qHTS assay to identify small molecule antagonists of the thyroid stimulating hormone receptor (TSHR) signaling pathway (AID 1259385; calls by dose curve; also: nearly all actives have a fitted effect of over 20% in size)
Chain of Thyrotropin receptor (Homo sapiens) (P16473 whole entry, looked up): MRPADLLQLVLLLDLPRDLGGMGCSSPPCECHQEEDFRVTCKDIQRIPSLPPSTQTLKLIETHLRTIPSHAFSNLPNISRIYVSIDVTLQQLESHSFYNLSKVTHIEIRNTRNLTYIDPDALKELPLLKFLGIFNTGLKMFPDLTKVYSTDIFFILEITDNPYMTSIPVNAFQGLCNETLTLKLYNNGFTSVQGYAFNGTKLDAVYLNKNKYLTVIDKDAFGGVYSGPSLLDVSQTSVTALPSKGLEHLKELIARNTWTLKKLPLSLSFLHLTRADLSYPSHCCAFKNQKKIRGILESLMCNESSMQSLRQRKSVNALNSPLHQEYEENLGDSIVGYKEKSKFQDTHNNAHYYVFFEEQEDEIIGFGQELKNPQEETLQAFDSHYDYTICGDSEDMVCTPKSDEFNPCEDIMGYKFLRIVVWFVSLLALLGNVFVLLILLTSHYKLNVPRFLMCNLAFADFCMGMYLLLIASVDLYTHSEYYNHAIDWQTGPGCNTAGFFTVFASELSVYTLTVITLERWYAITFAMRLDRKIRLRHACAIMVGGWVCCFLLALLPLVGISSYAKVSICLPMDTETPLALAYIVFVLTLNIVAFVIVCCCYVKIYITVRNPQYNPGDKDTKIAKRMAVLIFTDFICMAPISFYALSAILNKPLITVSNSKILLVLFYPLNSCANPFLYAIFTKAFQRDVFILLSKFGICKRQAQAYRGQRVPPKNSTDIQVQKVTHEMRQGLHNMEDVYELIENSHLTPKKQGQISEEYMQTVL
Outline: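 TSHR-HEK293 cells were plated and held 18 h at 37C/5% CO2, then given compound plus Ro20-1724 and stimulated with TSH at 1.5 ng/mL final. After 30 min at room temperature, cAMP was detected with cAMP-d2/anti-cAMP-cryptate (1 h) by fluorescence.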

[16] = molecular target: Androgen receptor (Homo sapiens) (UniProt P10275); assay: qHTS assay to identify small molecule antagonists of the androgen receptor (AR) signaling pathway using the MDA cell line in the presence of 0.5 nM R1881 (AID 1259243); also: potency is read from the fitted curve at half-maximal effect; nearly all actives have a fitted effect of over 50% in size
Chain of Androgen receptor (Homo sapiens) (P10275 whole entry, looked up): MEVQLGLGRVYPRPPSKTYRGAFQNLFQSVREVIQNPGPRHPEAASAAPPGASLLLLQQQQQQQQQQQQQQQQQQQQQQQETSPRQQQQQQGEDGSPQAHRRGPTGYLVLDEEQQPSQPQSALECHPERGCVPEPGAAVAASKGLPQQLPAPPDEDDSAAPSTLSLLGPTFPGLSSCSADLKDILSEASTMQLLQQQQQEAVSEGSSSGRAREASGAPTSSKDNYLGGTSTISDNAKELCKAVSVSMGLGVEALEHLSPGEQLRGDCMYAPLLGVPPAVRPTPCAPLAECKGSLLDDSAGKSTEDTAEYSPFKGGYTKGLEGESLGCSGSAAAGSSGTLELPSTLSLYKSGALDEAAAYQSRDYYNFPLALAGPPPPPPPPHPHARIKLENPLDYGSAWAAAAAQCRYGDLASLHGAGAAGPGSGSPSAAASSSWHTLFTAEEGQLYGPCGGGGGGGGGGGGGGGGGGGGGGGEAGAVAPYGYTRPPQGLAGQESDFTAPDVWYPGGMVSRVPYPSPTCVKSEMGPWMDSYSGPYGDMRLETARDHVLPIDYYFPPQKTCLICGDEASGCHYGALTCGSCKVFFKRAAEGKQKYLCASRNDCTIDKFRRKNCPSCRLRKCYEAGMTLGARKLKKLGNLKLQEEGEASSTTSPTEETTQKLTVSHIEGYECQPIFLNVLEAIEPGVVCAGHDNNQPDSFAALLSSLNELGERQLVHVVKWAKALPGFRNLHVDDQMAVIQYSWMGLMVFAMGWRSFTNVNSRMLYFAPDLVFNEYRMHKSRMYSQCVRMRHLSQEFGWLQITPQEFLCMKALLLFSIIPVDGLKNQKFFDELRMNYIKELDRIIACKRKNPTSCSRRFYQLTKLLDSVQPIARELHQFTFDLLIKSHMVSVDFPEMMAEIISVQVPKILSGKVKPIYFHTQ
Outline: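 Antagonist mode quantitative HTS in MDA-kb2 MMTV-luciferase cells, agonist R1881 at 0.5 nM final, 16 hr exposure at 37C and 0% CO2, luminescent detection.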

[17] = qHTS assay to identify small molecule HDAC inhibitors - cell viability counter screen (AID 1259365); also: series mostly up to about 92 µM; nearly all actives have a fitted effect of over 50% in size
Outline: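 To flag cytotoxic hits, 1,500 wild-type HCT-116 cells per well, plated the day before, receive test compounds for 2hr at 37 C before CellTiter-Glo reagent and a luminescence read.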

[18] = molecular target: Estrogen receptor beta (Homo sapiens) (UniProt Q92731); assay: qHTS assay to identify small molecule agonists of the estrogen receptor beta (ER-beta) signaling pathway (AID 1259377; active = well fitted activation curve with a large enough effect in the signal ratio in the repeat runs, not every such curve was filed as active; the % refers to the signal ratio)
Chain of Estrogen receptor beta (Homo sapiens) (Q92731 whole entry, looked up): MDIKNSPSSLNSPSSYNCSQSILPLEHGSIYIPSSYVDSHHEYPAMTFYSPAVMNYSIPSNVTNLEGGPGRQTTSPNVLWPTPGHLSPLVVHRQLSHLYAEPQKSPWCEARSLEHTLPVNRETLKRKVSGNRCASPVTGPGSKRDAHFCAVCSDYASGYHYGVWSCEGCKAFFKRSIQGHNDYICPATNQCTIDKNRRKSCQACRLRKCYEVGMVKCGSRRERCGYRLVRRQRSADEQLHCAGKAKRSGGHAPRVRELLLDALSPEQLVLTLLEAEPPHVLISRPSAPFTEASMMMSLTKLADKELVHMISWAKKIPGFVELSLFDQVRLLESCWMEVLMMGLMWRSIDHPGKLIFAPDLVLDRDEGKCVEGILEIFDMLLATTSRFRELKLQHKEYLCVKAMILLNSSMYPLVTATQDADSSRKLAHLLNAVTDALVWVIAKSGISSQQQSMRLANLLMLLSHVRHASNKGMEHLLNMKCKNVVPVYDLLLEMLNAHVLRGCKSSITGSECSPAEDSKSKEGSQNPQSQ
Outline: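 Screening used GripTite ER-beta-UAS-bla cells held in 2% charcoal-stripped FBS medium. After overnight (16 hr) compound incubation at 37C, beta-lactamase activity was detected with a FRET substrate by fluorescence.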

[19] = molecular target: Estrogen receptor beta (Homo sapiens) (UniProt Q92731); assay: qHTS assay to identify small molecule antagonists of the estrogen receptor beta (ER-beta) signaling pathway (AID 1259378; active = well fitted inhibition curve with a large enough effect in the signal ratio in the repeat runs, not every such curve was filed as active; the % refers to the signal ratio; also: potency is read from the fitted curve at half-maximal effect)
Outline: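 ER-beta-UAS-bla HEK293T (GripTite) cells in 2% charcoal-stripped FBS medium were preincubated 6 hr at 37C, dosed with compound, then stimulated with 1 nM E2 (final) for 16 hr; beta-lactamase reporter read by B/G FRET fluorescence after 2 hr substrate loading.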

[20] = molecular target: Androgen receptor (Homo sapiens) (UniProt P10275); assay: qHTS assay to identify small molecule agonists of the androgen receptor (AR) signaling pathway in the presence of an antagonist (AID 1259381; calls by dose curve; also: nearly all actives have a fitted effect of over 15% in size)
Outline: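 Reporter-gene luminescence from MDA-kb2 cells exposed 16hr at 37C (0% CO2) to 15-point compound titrations with 3.0uM final nilutamide as AR antagonist.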

Measured: Potency

OC1(c2ccc(Cl)c(C(F)(F)F)c2)CCN(CCCC(c2ccc(F)cc2)c2ccc(F)cc2)CC1
inactive: [4] | [5] | [8] | [13] | [14] | [15]
active: [1] 33.5 µM | [2] 13.3 µM | [3] 26.6 µM | [6] 13.3 µM | [7] 18.8 µM | [9] 13.3 µM | [10] 18.8 µM | [11] 10.6 µM | [12] 10.6 µM

CCCCCOc1ccccc1/C(=C\SC)n1ccnc1
active: [16] 21.1 µM | [19] 10.6 µM | [11] 23.7 µM | [12] 29.8 µM
not listed: [3] | [4] | [13]
inactive: all other assays above

ON=C1CCCC1
active: [16] 63.3 µM | [11] 35.6 µM
not listed: [3] | [4] | [13] | [14] | [18]
inactive: all other assays above

CSc1ccc(/C=C2/C(C)=C(CC(=O)O)c3cc(F)ccc32)cc1
active: [11] 10.6 µM
not listed: [7] | [12] | [16] | [17] | [18] | [19]
inactive: all other assays above

COc1c(C)c2c(c(O)c1C/C=C(\C)CCC(=O)O)C(=O)OC2
active: [11] 0.133 µM
not listed: [12] | [13] | [14] | [15] | [16] | [19] | [20]
inactive: all other assays above

CSc1ccc(C(=O)c2[nH]c(=O)[nH]c2C)cc1
not listed: [14] | [16] | [18] | [19] | [20]
inactive: all other assays above

CCc1cc(Cc2cc(CC)c(N)c(CC)c2)cc(CC)c1N
active: [3] 54.5 µM | [9] 30.6 µM | [11] 27.3 µM | [12] 48.6 µM
not listed: [4] | [10] | [16] | [19] | [20]
inactive: all other assays above
